The list is not random: actives were taken first. Their share in the collection is about 1.2%.
PKA-R1A activ – activators of PKA-R1A holoenzyme, primary screen, biochemical, fluorescence polarization, Cy5-IP20, bovine R1A, mouse PKAc | cAMP-dependent protein kinase type I-alpha regulatory subunit (Bos taurus) + … | PKA-R1A dissociation; scaled: DMSO 0%, 113 µM cGMP 100% | activation, % at 11.4 µM | hit rate 0.083% among 340,000;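 active = percent activation above the mean of all tested compounds plus 3 SD, cut at about 19% in these data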;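 also: higher means more PKAc released from R1A so a rise in polarization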
Rev-erbA mod – modulators of Rev-erb alpha DNA binding, primary screen, biochemical, FITC-DNA, fluorescence polarization, uHTS; Nuclear receptor subfamily 1 group D member 1 (Homo sapiens), P20393; Rev-erbα–FITC-DNA binding, 90 min; activity, % at 10 µM; hit rate 0.79% among 370,000;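 active = activity above about 14%, limit read from the data; passing the limit was not always enough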
PG9 binder – binders of HIV-1 gp120 antibody PG9, primary screen, biochemical, TR-FRET; TR-FRET gp120-PG9 antibody binding; inhibition, % at 6.7 µM; hit rate 0.43% among 360,000; AID 624416, 2012; in the data active = inhibition above about 8.5%
PKA-R2B act – activators of PKA-R2B holoenzyme, primary screen, biochemical, fluorescence polarization, Cy5-IP20, human. PKA-R2B holoenzyme dissociation; R2B truncated from residue 108, S112A mutant; 0% DMSO only, 100% 113 µM cGMP. activation, % at 11.4 µM. hit rate 0.079% among 340,000;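 active = activation above a cutoff set at the mean over all compounds plus 3 SD, cut at about 18% in these data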;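 also: higher means more holoenzyme dissociation and a rise in polarization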
NR1D1 mod conf – modulators of Rev-erb alpha DNA binding, confirmation, biochemical, FITC-DNA, fluorescence polarization, single point; hit rate 61% among 3,000; activation, % at 25 µM; 90 min; shares compounds with Rev-erbA mod;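 active = activation at or above a set limit, or at least 3 SD above the negative control mean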
RORg DNA counter – modulation of RORgamma DNA binding, dose response, counter-screen for Rev-erb alpha modulator project, biochemical, fluorescence polarization, FITC-DNA; shares compounds with Rev-erbA mod; purified RORgamma protein-FITC-DNA binding; IC50, µM; hit rate 8% among 910;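 active = Compounds whose fitted half-maximal concentration for disrupting protein-DNA binding is below 10 micromolar; the record names Rev-erb in its text, so the target is in doubt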
Hits are given with their value.

For COc1ccc(-c2nc3ccc(Br)cn3c2Cc2cccc(F)c2)cc1OC the results were Rev-erbA mod 18, PG9 binder inactive and NR1D1 mod conf inactive.
CCCCn1c(N)c(N(CC(C)C)C(=O)C2CC(=O)N(CCc3ccccc3)C2)c(=O)[nH]c1=O (stereo not given) was read as PKA-R1A activ inactive, Rev-erbA mod 12, PG9 binder inactive, PKA-R2B act inactive and NR1D1 mod conf inactive.
`COc1ccc(C(=O)Nc2ccccc2-c2nnn(CC(N)=O)n2)cc1` gave PKA-R1A activ inactive, Rev-erbA mod 96, PG9 binder inactive, PKA-R2B act inactive, NR1D1 mod conf 81 and RORg DNA counter inactive.
`CC1=NCCN1S(=O)(=O)c1c(C(C)C)cc(C(C)C)cc1C(C)C` gave PKA-R1A activ inactive, Rev-erbA mod 45, PG9 binder inactive, PKA-R2B act inactive, NR1D1 mod conf 44 and RORg DNA counter inactive.
For CCCCOc1ccc(C(=O)n2ccc3ccc(-c4ccc5ccn(Cc6ccc(OC)cc6)c5c4)cc32)cc1 the results were Rev-erbA mod 35 and NR1D1 mod conf inactive.
`Cn1c(-c2cc(Cl)ccc2O)nc2c1c(=O)[nH]c(=O)n2Cc1ccccc1` gave Rev-erbA mod inactive and PG9 binder inactive.
CC(C)(C)c1ccc(S(=O)(=O)N2CCCC(C(=O)NCCN3CCC(Cc4ccccc4)CC3)C2)cc1 (stereo not given) was read as Rev-erbA mod inactive.
COc1cc(NC(=O)c2cc(-c3cccnc3)nc3ccc(Br)cc23)cc(OC)c1 was read as PKA-R1A activ inactive, Rev-erbA mod 31, PG9 binder inactive, PKA-R2B act inactive and NR1D1 mod conf 20.
Cc1c(C(=O)N2CCCCCC2)c(S(=O)(=O)Nc2cccc(F)c2)c(C)n1C was read as PKA-R1A activ inactive, Rev-erbA mod inactive, PG9 binder inactive and PKA-R2B act inactive.
For CCCC1CCC2(CCCN2CCOC(=S)Nc2ccccc2OC)CC1 (stereo not given) the results were Rev-erbA mod inactive.
`CC(C)CNC(=O)OCc1cn(Cc2ccc(Cl)cc2)nn1` gave Rev-erbA mod inactive.
Screening COc1cc(/C=N/NC(=O)CC2(C)OCCO2)cc(Br)c1O returned PKA-R1A activ inactive, Rev-erbA mod 71.2, PG9 binder inactive, PKA-R2B act inactive and NR1D1 mod conf inactive.
`CC(=O)[C@H]1CCC2C3CCC4=CC(=O)CC[C@]4(C)C3CC[C@@]21C` (stereo not given in full) gave Rev-erbA mod inactive.
Cc1cc2oc(C(=O)NCc3ccc(S(N)(=O)=O)cc3)c(C)c2cc1C was read as PKA-R1A activ inactive, Rev-erbA mod inactive, PG9 binder inactive and PKA-R2B act inactive.
CCOc1ccc(NC(=O)Cn2cc(C(C)=O)c3ccccc32)cc1 was read as PKA-R1A activ inactive, Rev-erbA mod 29, PG9 binder inactive, PKA-R2B act inactive and NR1D1 mod conf inactive.
COc1ccc(-c2cc3ncc(-c4ccccc4)c(N)n3n2)cc1 was read as PKA-R1A activ inactive, Rev-erbA mod inactive, PG9 binder inactive and PKA-R2B act inactive.
For COc1ccc(C(=O)CSc2cc(C)nc(SCC(=O)c3ccc(C)cc3)n2)cc1 the results were PKA-R1A activ inactive, Rev-erbA mod 27, PG9 binder inactive, PKA-R2B act inactive and NR1D1 mod conf inactive.
CN(CCOc1ccccc1)C(=O)CCc1nc2sc3c(c2c(=O)[nH]1)CCCC3 was read as PKA-R1A activ inactive, Rev-erbA mod inactive, PG9 binder inactive and PKA-R2B act inactive.
For O=S(=O)(c1ccc2nc(N3CCN(c4ccccc4F)CC3)ccc2c1)N1CCCCC1 the results were PKA-R1A activ inactive, Rev-erbA mod 41.1, PG9 binder inactive, PKA-R2B act inactive, NR1D1 mod conf 30.6 and RORg DNA counter inactive.

Assay outcomes from PubChem BioAssay.
